# Assay results reported in the supplement of paper PMC6555819.
# Experiments:
# Test in all cases: PBM binding z-score (relative to random genomic background probes); higher = stronger binding; sequences stand for … in GC…GCGATTGACAGCGTAGAATGAAGG
# [1] = test system: PPARg:RXRa DBDmut IVT, anti-RXR (DBD mutation: RXRa K156A/R161A, NR concentration 270 nM, RXRa partner concentration 90 nM)
# How it was run: (§1)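 Random background probes are the reference for binding z-scores. These scores derive from regression-normalized fluorescence on custom Agilent 4×180K protein-binding microarrays incubated 1 h with ligand-free nuclear receptor dimers. Binding was detected with antibodies against each partner (one per run).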
# [2] = test system: PPARg:RXRa IVT, anti-PPARg (NR concentration 270 nM, RXRa partner concentration 90 nM)
# How it was run: as §1
# [3] = test system: PPARg DBDmut:RXRa IVT, anti-PPARg (DBD mutation: PPARg1 K132A/R137A, NR concentration 270 nM, RXRa partner concentration 90 nM)
# How it was run: as §1
# [4] = test system: PPARg DBDmut IVT, anti-PPARg (DBD mutation: PPARg1 K132A/R137A, NR concentration 270 nM)
# How it was run: as §1
# [5] = test system: PPARg homodimer (NR concentration 180 nM)
# How it was run: as §1
# [6] = test system: PXR:RXRa (NR concentration 270 nM, RXRa partner concentration 90 nM)
# How it was run: as §1
# [7] = test system: PXR homodimer (NR concentration 270 nM)
# How it was run: as §1
# [8] = test system: RARa:RXR (NR concentration 270 nM, RXRa partner concentration 90 nM)
# How it was run: as §1
# [9] = test system: RARa homodimer (NR concentration 270 nM)
# How it was run: as §1
# [10] = test system: RARb:RXRa (NR concentration 270 nM, RXRa partner concentration 90 nM)
# How it was run: as §1
# [11] = test system: RARb homodimer (NR concentration 270 nM)
# How it was run: as §1
# [12] = test system: RARg:RXRa (NR concentration 270 nM, RXRa partner concentration 90 nM)
# How it was run: as §1
# [13] = test system: RARg homodimer (NR concentration 270 nM)
# How it was run: as §1
# [14] = test system: RXRa DBDmut IVT, anti-RXR (DBD mutation: RXRa K156A/R161A, NR concentration 90 nM)
# How it was run: as §1
# [15] = test system: RXRa homodimer (NR concentration 180 nM)
# How it was run: as §1
# [16] = test system: THRa:RXRa (NR concentration 90 nM, RXRa partner concentration 90 nM)
# How it was run: as §1
# [17] = test system: THRa homodimer (NR concentration 90 nM)
# How it was run: as §1
# [18] = test system: VDR:RXRa (NR concentration 270 nM, RXRa partner concentration 90 nM)
# How it was run: as §1
# [19] = test system: VDR homodimer (NR concentration 270 nM)
# How it was run: as §1
Sequence,PBM binding z-score [1],PBM binding z-score [2],PBM binding z-score [3],PBM binding z-score [4],PBM binding z-score [5],PBM binding z-score [6],PBM binding z-score [7],PBM binding z-score [8],PBM binding z-score [9],PBM binding z-score [10],PBM binding z-score [11],PBM binding z-score [12],PBM binding z-score [13],PBM binding z-score [14],PBM binding z-score [15],PBM binding z-score [16],PBM binding z-score [17],PBM binding z-score [18],PBM binding z-score [19]
AGTCAAGGTTCAGGACGAGGTAACGTAAAGCACG,-0.591,0.701,-0.373,0.579,0.61,1.35,0.133,1.95,0.0883,2.38,1.55,3.45,2.41,2.61,2.19,3.55,1.75,2.03,2.25
ATCTCTATGTAAAGATAGTTCAGTGAATGCAAAT,-0.623,-0.061,0.754,1.67,0.106,0.604,0.457,0.433,0.866,0.242,0.692,0.486,0.571,0.0227,0.467,0.271,-0.195,0.557,0.366
CGGACTGGGGCATAAGGTTACCATAAGCCAGCCC,4.08,5.2,1.2,1.32,1.19,0.635,-0.0559,1.48,-0.515,1.78,1.94,1.83,1.21,-0.836,1.29,2.18,1.39,0.33,-0.454
TGAATGAGGTTAGAGATCAGGGAACGTGGCGTCG,0.771,2.14,0.576,0.367,0.476,0.397,-0.359,1.29,-0.00359,1.3,0.675,1.04,0.944,-0.0534,1.71,1.39,0.0858,0.296,-0.315
ATCGAAAGGTCGAAGGTGAGTATTCCCACCCGAA,0.38,2.13,0.944,0.361,2.58,2.89,-0.082,4.32,0.118,3.64,2.4,4.36,3.76,1.17,5.41,2.13,0.00651,2.58,0.282
CGAACGAGGGCATGAGTTGATAGCTAATGCCGAT,2.71,2.2,0.229,-0.661,0.249,0.689,0.178,0.401,0.0358,2.08,0.599,1.51,1.52,2.15,0.984,1.25,-0.207,1.37,1.67
ATATGTAGGTTATCGGGTCATTCACTTTGCGCAT,7.73,7.65,4.35,2.87,2.48,3.44,1.07,4.15,2.17,2.64,3.14,3.43,2.55,1.88,3.56,3.39,2.94,3.73,3.12
CCAGCTAGGTCAATGGTCAGCTAAAGCAGCTCGC,4.9,4.47,-0.141,-0.0695,1.28,0.737,-0.176,1.49,-0.163,3.73,2.83,3.55,4.15,1.51,2.04,2.1,0.209,1,0.021
GCTAGTTGGTCAGTCAAAGGTCACACACCGGTCG,1.51,3.42,-0.105,0.277,3.62,5.2,1.01,6.33,1.11,4.36,5.2,5.9,4.85,0.537,5.93,3.52,1.59,4.3,1.47
CGTAGCAGGCCAGGGTCACTCAAGCATTTCGCTT,0.638,1.11,-0.725,-1.16,0.494,2.28,-0.189,2.69,-0.182,2.66,2.51,3.02,2.53,0.749,3.36,2.84,1.33,2.59,1.18
CGAACTAGGTCAGAACAGGACAGTGACGGATGAT,7.03,7.13,1.03,0.514,0.929,0.794,0.206,0.633,0.383,2.99,2,2.38,3.42,0.578,1.31,3.31,0.199,0.542,0.168
TCTTGTAGATCAGTAGAGGTTAAGAAAGTGCGCT,1.74,0.609,1.08,0.665,0.247,2.93,-0.0152,1.63,0.74,0.882,1.26,0.475,0.344,0.802,1.24,1.88,-0.288,1.51,0.245
CCGACTGGGGTATAAGGTTACCATAAGCCAGCCC,1.17,1.24,-0.919,-1.39,0.667,0.301,-0.29,1.24,0.0701,0.726,0.893,0.542,0.421,-0.174,1.11,2.02,1.21,0.219,-0.0356
TTAGACAGGTGAAGGTAACTCAGGTACGCAGTCG,1.15,1.49,1.36,0.841,0.811,0.344,-0.00345,0.387,0.607,0.951,0.861,0.559,0.81,-0.329,0.753,1.48,0.377,0.618,0.53
CAAACTAGGTCAAAGGTCAATGTCGAGCCAACCA,8.75,9.22,5.2,5.46,8.27,7.07,1.86,8.9,4.59,5.51,5.2,8.62,7.28,3.16,9.99,4.71,1.71,6.33,3.03
CGTCAAAGTTCAAGGTAACGTATCAGAAAGCAGC,1.16,2.03,0.808,-0.101,2.73,4.22,3.05,3.48,1.28,4.98,3.97,5.22,6.45,4.52,4.44,3.06,1.44,3.97,3.38
AATACAGGGTCACTAGCCCAGAGTAGGTACGAAT,2.81,4.3,1.88,0.703,2.29,2.92,0.113,3.64,1.11,4.08,2.95,4.82,4.62,2.61,5.17,3.22,1.13,4,2.21
ATCACTAGGTAAAGATAGTTCAGTGAATGCAAAT,3.21,2.54,1.22,1.14,0.795,1.02,0.598,0.654,1.19,0.635,0.839,0.649,0.795,-0.617,0.325,0.492,0.0795,0.888,0.49
TTACCAAGGTTAGCTGAGGTCGTTGATCCAACTC,0.191,0.594,-0.413,-0.849,0.103,5.71,1.46,2.83,-0.023,2.1,2.06,1.68,1.41,0.854,1.84,5.01,2.13,5.09,2.87
CAAACTGGGTCACAGAGGTCAAAGTCCGTGCGTA,7.82,8.76,4.79,4.1,3.96,6.74,9,7.06,0.622,5.21,5.5,7.14,7.26,3.26,7.99,4.4,2.19,7.58,5.91
CGAACTAGCTCATTGACAGGACAGTGAATAGTAA,-0.0116,-0.052,0.48,0.24,-0.35,-0.133,0.129,0.164,0.183,-0.386,0.184,-0.00563,0.0455,0.00616,-0.33,-0.0508,-0.291,-0.486,-0.0514
AGTCAAAGTACAGGACGAGGTAACGTAAAGCACG,-0.428,0.795,0.576,0.384,0.381,-0.161,0.4,0.278,-0.0608,0.641,0.274,0.526,0.919,-0.155,0.598,1.39,0.878,-0.143,-0.0315
GAGACAGGGTCAGCTAGAGGCCAGAGTATGGAAA,0.507,1.1,-0.524,-0.747,3.57,3.34,0.373,4.73,0.0826,4.09,3.05,6.57,4.77,1.03,4.3,3.06,0.161,3.22,0.581
CTCGGAAGGTCGGTTGAGGTGAGTATACGGATAA,-0.598,0.491,-0.365,-0.461,0.527,1.84,-0.347,0.849,-0.2,1.89,1.62,1.28,1.86,0.318,0.83,4.59,1.32,1,0.205
TCGAGTAGGTTACTCGGGGCATTCAGCCAACATA,3.23,2.79,-0.543,-0.378,-0.112,0.641,-0.427,0.651,-1.03,0.57,0.524,0.206,0.191,0.42,0.372,1.76,-0.17,3.33,0.557
AGTCAAAGTTCATTAGGTAACGTAAGATTCAGCT,1.93,4.02,1.72,1.88,3.26,4.83,6.94,3.77,1.92,4.7,3.87,5.26,5.92,4.97,4.52,2.59,0.801,4.72,5.43
TCTTGTAGGTCAGCAGGTTAAGAAAGCTGGCCAA,6.85,7.39,2.94,2.48,2.31,1.95,-0.0454,2.84,0.787,3.91,3.05,4.48,4.43,0.785,3.23,1.97,-0.325,3.54,0.0594
TCTTGTAGATCAATAGAGGTAAAGAAAGTGCGCT,1.51,0.822,0.0443,0.312,-0.815,0.573,0.0758,0.505,-0.142,-0.0126,-0.162,0.0817,0.0168,0.436,0.364,1.9,-0.539,0.45,-0.6
TTACCAAGGTGAAGGTCGTCGATCCCTCTGTAGA,1.94,3.33,0.0568,0.108,0.887,1.24,-0.288,1.64,-0.604,2.36,1.78,1.59,1.7,-0.188,2.12,2.36,0.653,1.09,-0.137
CCTACTGGGCCAAGTTCATTGATCAGTCAAAGCA,3.93,3.54,0.0503,-0.432,1.19,2.85,3.64,0.935,0.262,1.88,1.71,1.45,1.09,2.37,0.409,0.994,0.294,2.89,4.4
